# Measured values reported in PubChem BioAssay (NCATS).
# Results filed as inconclusive are left out. Entries that show only a call come without a potency. Activity calls are given as the source filed them. Calls come from the whole dose curve; as a rule, active = well fitted inhibition curve with a large enough effect; inconclusive = small, poorly fitted or top-dose-only effect; inactive = flat fitted curve, though single readings scatter.
# Assay: Cytometry Cell-Based qHTS for Inhibitors of the mTORC1 Signaling Pathway in MEF cells (AID 2668)
# Settings: mTORC1 pathway readout; series mostly up to 38.3 µM
# In short: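 MEFs (Tsc2-/-, p53-/- stably expressing WT Tsc2) treated 24 h at 37 degree Celsius, fixed, stained with Alexa-488 anti-phospho-rpS6 Ser235/236 and propidium iodide; Acumen laser scanning. Reported as % positive cells, phospho-S6 normalized to PI.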
# Potency is the fitted concentration of half-maximal effect.
row,SMILES,Potency
1,CC(C)(C)c1ccc(S(=O)(=O)/C=C/C#N)cc1,inactive
2,CC(C)Cc1ccc([C@H](C)C(=O)O)cc1,inactive
3,CN1CCc2cccc3c2C1Cc1ccc(O)c(O)c1-3 (stereo not given),inactive
4,O=C(/C=C/c1ccc(O)c(O)c1)OCCc1ccccc1,3.29 µM (active)
5,Cc1cc(NC(=O)Nc2ccc3c(ccn3C)c2)sn1,inactive
6,O=C(O)CC[C@@H](C(=O)O)N1C(=O)c2ccccc2C1=O,inactive
7,CN(C)CCC(c1ccc(Cl)cc1)c1ccccn1 (stereo not given),inactive
8,C=CC(N)CCC(=O)O (stereo not given),inactive
9,CN(C)c1nc(N)c(C(=O)N=C(N)N)nc1Cl,inactive
10,CCN1/C(=C/C(C)=O)Sc2ccc(OC)cc21,inactive
11,NCCNC(=O)c1ncsc1-c1cccc(F)c1,inactive
12,CCCn1c(=O)c2[nH]c(-c3ccc(OCC(=O)NCCN)cc3)nc2n(CCC)c1=O,inactive
13,Ic1ccc(N2CCN(Cc3c[nH]c4ncccc34)CC2)cc1,inactive
14,COc1ccc(/C=C/C(=O)Nc2ccccc2C(=O)O)cc1OC,inactive
15,O=C1NC(O)=NC1(c1ccccc1)c1ccccc1,inactive
16,COc1cc(C(O)CO)ccc1OS(=O)(=O)O (stereo not given),inactive
17,NO,inactive
18,O=c1[nH]c2cc([N+](=O)[O-])c([N+](=O)[O-])cc2[nH]c1=O,inactive
19,c1ccc(-c2ccccn2)nc1,inactive
20,CCCCN1CCC(n2c(=O)[nH]c3ccccc32)CC1,inactive
21,O=C(O)c1cc(=O)c2ccccc2[nH]1,inactive
22,COc1ccc(NC(=O)/C=C/c2ccc(Cl)cc2)cc1,inactive
23,Cn1c(=O)c2[nH]c(-c3ccccc3)nc2n(C)c1=O,inactive
24,OCC1O[C@H](O)C(Cl)C(O)C1O (stereo not given in full),inactive
25,O=C(O)[C@@H]1C[C@H](C(=O)O)N1,inactive
